# From PubChem BioAssay (Tox21)
# Results filed as inconclusive are left out. Where a call stands in place of a potency, no number is given. Values without a mark were called inactive. The source made the active and inactive calls. Unless noted, calls follow the shape of the dose curve; as a rule, active = well fitted curve in the direction sought with a large enough effect in the repeat runs; inconclusive = weak or mixed curves; inactive = no such curve, though single readings can be large; an effect the other way counts as inactive or inconclusive.
# How the values were obtained:
# [1] = qHTS assay to identify small molecule agonists of the AP-1 signaling pathway - cell viability counter screen (AID 1159525; calls by dose curve; also: nearly all actives have a fitted effect of over 55% in size)
# Procedure, shortened: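 ME-180 AP-1-bla, 2500 cells/well, Opti-MEM + 0.5% dialyzed FBS; overnight 37 °C; cpd 15-pt titration, 5 h 37 °C; CellTiter-Glo 30 min RT; luminescence read; normalised to TOAB and DMSO controls.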
# [2] = qHTS assay to identify small molecule agonists of the AP-1 signaling pathway (AID 1159526; calls by dose curve)
# [3] = molecular target: Retinoic acid receptor RXR-alpha (Homo sapiens) (UniProt P19793); test: qHTS assay to identify small molecule agonists of the RXR signaling pathway (AID 1159527; calls by dose curve; also: nearly all actives have a fitted effect of over 35% in size)
# Procedure, shortened: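 GeneBLAzer RXR-alpha-UAS-bla HEK 293T cells in 2% charcoal-stripped FBS medium were exposed to compounds for 16 hr at 37 C in agonist mode. Beta-lactamase reporter read as 460/530 nm FRET ratio after 2 hr substrate loading.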
# [4] = qHTS assay to identify small molecule antagonists of the retinoid acid receptor (RAR) signaling pathway - cell viability counter screen (AID 1159551); also: nearly all actives have a fitted effect of over 35% in size
# Procedure, shortened: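 Seed C3RL4 cells; next day add compound, then retinol to 1 uM final; incubate 6 h at 37 C; add CellTiter-Glo; read luminescence after 30 min at RT.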
# [5] = qHTS assay to identify small molecule antagonists of the estrogen related receptor (ERR) signaling pathway from Tox21 library - cell viability counter screen (AID 1224834); also: nearly all actives have a fitted effect of over 30% in size; also: potency is read from the fitted curve at half-maximal effect
# Procedure, shortened: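 CellTiter-Fluor fluorescence measured; ERR cells; 17.5 h compound incubation at 37 C; 30 min reagent step.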
# [6] = molecular target: Luciferin 4-monooxygenase (Photinus pyralis) (UniProt P08659); test: qHTS assay to identify small molecule inhibitors of firefly luciferase (AID 1224835); also: nearly all actives have a fitted effect of over 25% in size; also: potency is read from the fitted curve at half-maximal effect; as to activity change, negative = inhibition: series mostly up to about 120 µM
# Procedure, shortened: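 Quantitative HTS format; KM concentrations of both substrates. Purified P. pyralis FLuc activity quantified from luminescence images.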
# [7] = qHTS assay to identify small molecule agonists of the constitutive androstane receptor (CAR) signaling pathway - cell viability counter screen (AID 1224836); also: series mostly up to about 92 µM; nearly all actives have a fitted effect of over 45% in size
# Procedure, shortened: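 HepG2 cells stably carrying hCAR and a CYP2B6-2.2kb reporter; 15-concentration compounds plus PK11195 (final 0.75 uM), 23 hr at 37 C/5% CO2. Viability read by CellTiter-Fluor fluorescence.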
# [8] = qHTS assay to identify small molecule antagonists of the constitutive androstane receptor (CAR) signaling pathway - cell viability counter screen (AID 1224837); also: series mostly up to about 92 µM; nearly all actives have a fitted effect of over 45% in size
# Procedure, shortened: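 Using CellTiter-Fluor, viability is scored in HepG2 cells stably carrying hCAR and a 2.2kb CYP2B6 reporter after 23 hr compound exposure across 15 concentrations, with CITCO present at 50 nM.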
# [9] = qHTS assay to identify small molecule agonists of the RXR signaling pathway - cell viability counter screen (AID 1159529); also: series mostly up to about 77 µM; nearly all actives have a fitted effect of over 50% in size
# Procedure, shortened: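 RXR-alpha-UAS-bla HEK 293T cells in medium with 2% charcoal-stripped FBS were pre-incubated 5 hr, then compound-treated 16 hr at 37 C. Viability was read by CellTiter-Glo luminescence in the same wells as the beta-lactamase assay, with tetraoctyl ammonium bromide as positive control.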
# [10] = qHTS assay to identify small molecule antagonists of the retinoic acid receptor (RAR) signaling pathway (AID 1159552; also: nearly all actives have a fitted effect of over 50% in size)
# Procedure, shortened: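 Retinol signaling pathway inhibitors screened in C3RL4 RARE-luciferase reporter cells seeded overnight at 37 C, then compounds added with 1 uM (final) retinol as pathway substrate. After 6 hr at 37 C, luciferase luminescence read after 30 min at room temperature.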
# [11] = qHTS assay to identify small molecule antagonists of the vitamin D receptor (VDR) signaling pathway - cell viability counter screen (AID 743225); also: nearly all actives have a fitted effect of over 50% in size; also: potency is read from the fitted curve at half-maximal effect
# Procedure, shortened: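 VDR-UAS-bla HEK 293T cells were plated and incubated 4 h at 37C, then dosed with compound plus 3 nM (final) 1-alpha,25-dihydroxyvitamin D3 for 16 h. After the 2 h beta-lactamase read, viability in the same wells was read as CellTiter-Glo luminescence after 30 min at room temperature.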
# [12] = qHTS assay to identify small molecule agonists of the retinoic acid receptor (RAR) signaling pathway (AID 1159553)
# Procedure, shortened: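 Activation of retinol signaling was monitored via a RARE luciferase reporter in C3RL4 cells. After 6 hr compound treatment at 37 C, detection reagent was added for 30 min at room temperature before luminescence reading.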
# [13] = qHTS assay to identify small molecule antagonists of the estrogen related receptor (ERR) signaling pathway - cell viability counter screen (AID 1224818);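 also: series mostly up to about 46 µM; viability measured after 17.5 h of compound exposure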
# Procedure, shortened: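 In the same ERR cell assay, compound-treated wells (17.5 h, 37 C) were multiplexed with a fluorogenic viability reagent, CellTiter-Fluor, read after 30 min to flag cytotoxic substances.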
# [14] = molecular target: Nuclear receptor ROR-gamma (Homo sapiens) (UniProt P51449); test: qHTS assay to identify small molecule antagonists of the retinoid-related orphan receptor gamma (ROR-gamma) signaling pathway (AID 1159521; also: potency is read from the fitted curve at half-maximal effect; nearly all actives have a fitted effect of over 50% in size)
# Procedure, shortened: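 Tet-on ROR-gamma CHO cells with ROR response element-luciferase reporter; compounds added 2 hr before 1 uM doxycycline induction, then 16 hr at 37 C. Antagonism scored as decreased ONE-Glo luminescence.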
# [15] = qHTS assay to identify small molecule antagonists of the estrogen related receptor (ERR) signaling pathway (AID 1224819)
# Procedure, shortened: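 qHTS in ERR cells, 2,000/well, 1536 format. Cpd (DMSO) added after 6 h settle, 18 h 37 C. One-Glo luminescence, 30 min RT.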
# [16] = qHTS assay to identify small molecule agonists of the estrogen related receptor (ERR) signaling pathway (AID 1224820); also: potency is read from the fitted curve at half-maximal effect
# Procedure, shortened: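 ERR reporter cells (NTP line) plated 2,000/well, incubated 6 h at 37 C/5% CO2, then pinned with compounds in DMSO and held 18 h at 37 C. One-Glo added; luminescence read after 30 min at room temperature.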
# [17] = tested on: estrogen-related receptor alpha (ERRalpha) with PGC-1alpha coactivator, human; test: qHTS assay to identify small molecule antagonists of the estrogen related receptor signaling pathway with the pleiotropic PPARgamma coactivator (PGC) (AID 1224821; calls by dose curve)
# Procedure, shortened: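 Cells engineered for PGC/ERR signalling (line from NTP) were plated 6 h at 37 C/5% CO2, then exposed to DMSO-dissolved compound for 18 h at 37 C. Luciferase activity was read by One-Glo luminescence after 30 min at room temperature.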
# [18] = qHTS assay to identify small molecule antagonists of the estrogen related receptor signaling pathway with the pleiotropic PPARgamma coactivator (PGC) cell viability counter screen (AID 1224822; also: series mostly up to about 46 µM)
# Procedure, shortened: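 Compounds in DMSO, with positive and negative controls, were applied to PGC/ERR cells (2,000/well) and left 17.5 h at 37 C before CellTiter-Fluor detection.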
# [19] = qHTS assay to identify small molecule agonists of the estrogen related receptor signaling pathway with the pleiotropic PPARgamma coactivator (PGC) (AID 1224823); also: potency is read from the fitted curve at half-maximal effect
# Procedure, shortened: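 PGC/ERR reporter cells were seeded, rested 6 h at 37 C/5% CO2, then exposed to compounds in DMSO by pin transfer for 18 h at 37 C. Luciferase activity was read as luminescence after One-Glo reagent and 30 min at room temperature.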
# Sequence of Luciferin 4-monooxygenase (Photinus pyralis) (P08659 whole entry, looked up): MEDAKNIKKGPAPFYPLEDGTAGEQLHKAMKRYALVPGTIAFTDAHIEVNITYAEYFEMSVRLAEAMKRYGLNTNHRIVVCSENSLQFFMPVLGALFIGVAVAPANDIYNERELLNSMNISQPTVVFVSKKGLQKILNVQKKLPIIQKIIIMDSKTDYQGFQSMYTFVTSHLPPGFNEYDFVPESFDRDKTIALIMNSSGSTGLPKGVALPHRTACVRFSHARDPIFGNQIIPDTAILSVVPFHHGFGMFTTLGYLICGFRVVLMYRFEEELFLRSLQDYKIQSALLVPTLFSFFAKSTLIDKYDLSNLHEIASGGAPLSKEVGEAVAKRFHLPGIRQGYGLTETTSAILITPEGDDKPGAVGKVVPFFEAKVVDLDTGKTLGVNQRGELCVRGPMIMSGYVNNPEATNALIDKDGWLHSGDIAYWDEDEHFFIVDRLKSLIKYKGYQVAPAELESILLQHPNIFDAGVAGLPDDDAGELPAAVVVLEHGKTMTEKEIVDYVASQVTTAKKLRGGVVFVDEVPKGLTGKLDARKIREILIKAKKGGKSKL
# Sequence of Retinoic acid receptor RXR-alpha (Homo sapiens) (P19793 whole entry, looked up): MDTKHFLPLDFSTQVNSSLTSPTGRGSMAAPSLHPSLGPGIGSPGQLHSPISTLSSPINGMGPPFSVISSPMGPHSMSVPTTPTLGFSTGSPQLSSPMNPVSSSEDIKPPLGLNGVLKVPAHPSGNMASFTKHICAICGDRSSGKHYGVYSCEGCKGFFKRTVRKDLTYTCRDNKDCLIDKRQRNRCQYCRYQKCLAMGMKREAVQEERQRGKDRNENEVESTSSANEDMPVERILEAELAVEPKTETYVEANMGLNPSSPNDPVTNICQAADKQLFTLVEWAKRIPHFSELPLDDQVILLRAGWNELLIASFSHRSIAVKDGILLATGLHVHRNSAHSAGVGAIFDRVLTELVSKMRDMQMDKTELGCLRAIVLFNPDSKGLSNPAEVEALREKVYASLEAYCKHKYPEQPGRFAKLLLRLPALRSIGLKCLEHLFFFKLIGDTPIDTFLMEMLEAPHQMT
compound,measurement,setting,value
O=C(O)C[C@H](O)C[C@H](O)/C=C/c1c(C2CC2)nc2ccccc2c1-c1ccc(F)cc1,"viability change, negative = cytotoxic",[1],2.51% [at 15.8 µM]
same,activation,[2],4.12% [at 15.8 µM]
same,activation,[3],-9.56% [at 15.8 µM]
same,"activity change, negative = cytotoxicity",[4],1.42% [at 19 µM]
same,"viability change, negative = cytotoxic",[5],0.576% [at 19 µM]
same,"activity change, negative = inhibition",[6],5.31% [at 23.6 µM]
same,"viability change, negative = cytotoxic",[7],-13.2% [at 19 µM]
same,"activity change, negative = cytotoxicity",[8],-0.918% [at 19 µM]
c1ccc(-c2nc3ccccc3[nH]2)cc1,Potency,[1],inactive
same,Potency,[2],inactive
same,Potency,[3],inactive
same,Potency,[9],inactive
same,Potency,[10],inactive
same,Potency,[5],inactive
same,Potency,[6],5.64 µM (active)
S=C1NC=NC2N=CNC12 (stereo not given),Potency,[11],7.77 µM (active)
same,Potency,[1],inactive
same,Potency,[2],inactive
same,Potency,[12],inactive
same,Potency,[6],inactive
same,Potency,[7],inactive
CC/C=C\C/C=C\C/C=C\CCCCCCCC(=O)OC,Potency,[1],inactive
same,Potency,[2],inactive
same,Potency,[4],inactive
same,Potency,[6],inactive
same,Potency,[7],inactive
same,Potency,[8],inactive
C=CC1(C)CC(=O)C2(O)C(C)(O1)C(OC(C)=O)C(O)C1C(C)(C)CCC(O)C12C (stereo not given),Potency,[13],inactive
CCCCC/C=C\C=C\C(=O)OCC,Potency,[11],inactive
same,Potency,[14],56.8 µM (active)
same,Potency,[4],inactive
same,Potency,[5],71.5 µM (active)
same,Potency,[6],inactive
O=S(=O)(c1ccc(OCc2ccccc2)cc1)c1ccccc1O,Potency,[1],inactive
same,Potency,[9],inactive
same,Potency,[6],inactive
same,Potency,[8],inactive
Nc1ncnc2c1ncn2[C@@H]1O[C@H](CO)C(O)[C@H]1O (stereo not given in full),Potency,[13],inactive
N#C/C(=C\c1ccc(O)c(O)c1)C(=O)NCCc1ccccc1,Potency,[13],inactive
same,Potency,[15],inactive
same,Potency,[16],inactive
same,Potency,[17],inactive
same,Potency,[18],inactive
O=C(O)C1=CCCNC1,Potency,[13],inactive
same,Potency,[15],inactive
same,Potency,[16],inactive
same,Potency,[17],inactive
same,Potency,[18],inactive
same,Potency,[19],inactive
CCOC(=O)C(C)Oc1cccc2c(=O)n(CC(=O)Nc3ccc4c(c3)OCCO4)ccc12 (stereo not given),Potency,[13],inactive
same,Potency,[15],inactive
same,Potency,[16],inactive
same,Potency,[17],inactive
same,Potency,[18],inactive
COc1cc(CNC(=O)CCCCCCC(C)C)ccc1O,Potency,[13],inactive
same,Potency,[15],inactive
same,Potency,[16],inactive
same,Potency,[17],inactive
same,Potency,[18],inactive
CCCCCC[C@@H]([C@@H](C)O)n1cnc2c(N)ncnc21,Potency,[13],inactive
same,Potency,[15],inactive
same,Potency,[16],inactive
same,Potency,[17],inactive
same,Potency,[18],inactive
NC(C(=O)N[C@@H]1C(=O)N2C(C(=O)O)=C(Cl)CS[C@H]12)c1ccccc1 (stereo not given in full),Potency,[13],inactive
same,Potency,[15],inactive
same,Potency,[16],inactive
same,Potency,[17],inactive
same,Potency,[18],inactive
same,Potency,[19],inactive
CN(C)C(N)=NCCC[C@H](N)C(=O)O,Potency,[13],inactive
same,Potency,[15],inactive
same,Potency,[16],inactive
same,Potency,[17],inactive
same,Potency,[18],inactive
NC(=O)c1cc[n+](CC2=C(C(=O)O)N3C(=O)[C@@H](NC(=O)[C@@H](c4ccccc4)S(=O)(=O)[O-])[C@H]3SC2)cc1,Potency,[13],inactive
same,Potency,[15],inactive
same,Potency,[16],inactive
same,Potency,[17],inactive
same,Potency,[18],inactive
CSc1nc(N)c2ncn([C@@H]3O[C@H](COP(=O)(O)OP(=O)(O)O)C(O)[C@H]3O)c2n1 (stereo not given in full),Potency,[13],inactive
same,Potency,[15],inactive
same,Potency,[16],inactive
same,Potency,[17],inactive
same,Potency,[18],inactive
same,Potency,[19],inactive
CCCCCC(O)CCCC(=O)O (stereo not given),Potency,[13],inactive
same,Potency,[15],inactive
same,Potency,[16],inactive
same,Potency,[17],inactive
same,Potency,[18],inactive
same,Potency,[19],inactive
CCn1c(=O)[nH]c2cc(Cl)c(Cl)cc21,Potency,[13],inactive
same,Potency,[15],inactive
same,Potency,[16],inactive
same,Potency,[17],inactive
same,Potency,[18],inactive
same,Potency,[19],inactive
O=C(O)CC1CCCc2ccccc2C1O (stereo not given),Potency,[13],inactive
same,Potency,[15],inactive
same,Potency,[16],inactive
same,Potency,[17],inactive
same,Potency,[18],inactive
CN1CCc2cc(Cl)c(O)cc2[C@@H](c2ccccc2)C1,Potency,[13],inactive
same,Potency,[15],inactive
same,Potency,[16],inactive
same,Potency,[17],inactive
same,Potency,[18],inactive
same,Potency,[19],inactive
C[C@H](O)C(=O)C1=Nc2c(nc(N)[nH]c2=O)NC1,Potency,[13],inactive
same,Potency,[15],inactive
same,Potency,[16],inactive
same,Potency,[17],inactive
same,Potency,[18],inactive
same,Potency,[19],inactive
O=C1Cc2c([nH]c3ccc(Br)cc23)-c2ccccc2N1,Potency,[13],inactive
same,Potency,[15],inactive
same,Potency,[16],2.98 µM (active)
same,Potency,[17],inactive
same,Potency,[18],inactive
same,Potency,[19],1.23 µM (active)
CN(CCCOc1ccc(Cc2ccccc2)cc1)CCC(=O)O,Potency,[13],inactive
same,Potency,[15],inactive
same,Potency,[16],inactive
same,Potency,[17],inactive
same,Potency,[18],inactive
same,Potency,[19],inactive
O=c1cc(-c2ccccc2F)[nH]c2cc3c(cc12)OCO3,Potency,[13],inactive
same,Potency,[15],inactive
same,Potency,[16],inactive
same,Potency,[17],inactive
same,Potency,[18],inactive
NCCCS(=O)(=O)O,Potency,[13],inactive
same,Potency,[15],inactive
same,Potency,[16],inactive
same,Potency,[17],inactive
same,Potency,[18],inactive
same,Potency,[19],inactive
N=c1c[n+](N2CCOCC2)[n-]o1,Potency,[13],inactive
same,Potency,[15],inactive
same,Potency,[16],inactive
same,Potency,[17],inactive
same,Potency,[18],inactive
CCN(CC)CCOC(=O)c1cc(Cl)c(N)cc1OC,Potency,[13],inactive
same,Potency,[15],inactive
same,Potency,[16],inactive
same,Potency,[17],inactive
same,Potency,[18],inactive
same,Potency,[19],inactive
Cc1cccc(/C=C/c2ccccc2)n1,Potency,[13],inactive
same,Potency,[15],inactive
same,Potency,[16],13.3 µM (active)
same,Potency,[17],inactive
same,Potency,[18],inactive
same,Potency,[19],13.9 µM (active)
